This is a sample that favours compounds with a hit; in the whole collection about 19% have one here.
TDP1 cell noCPT: qHTS for Inhibitors of human tyrosyl-DNA phosphodiesterase 1 (TDP1): qHTS in cells in absence of CPT; DT40 Tdp1-/- hTDP1 cells, no CPT, ATP luminescence, 48 h; Potency, µM (series often up to 46.2 µM), hits mostly inhibitors; hit rate 15% among 420,000; AID 686978, 2013; further: nearly all actives have a fitted effect of over 55% in size
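A cellular qHTS used chicken DT40 cells lacking endogenous Tdp1 but carrying stably transfected human TDP1. Compounds were applied without camptothecin, and cell growth kinetics were judged by ATP-dependent luminescence after ≥48 hr.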
IL-1B inflam inh: inflammasome signaling inhibition, IL-1 beta readout; hit rate 4.7% among 360,000; THP-1 LPS/ATP IL-1B secretion, AlphaLISA, 16 h; stronger effect = lower value; activity change, % at 57.5 µM; in the data active means activity change below about -50%; inconclusive means mostly about -30% to -49%
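Secreted IL-1B measured by AlphaLISA bead assay after 16 h compound exposure of THP-1 cells; compounds (final up to 57.5 uM) added 1 h before LPS (250 ng/mL) and ATP (1.25 mM) stimulation; lower signal means less secretion.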
HT1080 IDH1KD tx: toxicity to HT-1080 IDH1 knockdown cells (counter line); HT-1080 IDH1 knockdown viability, ATP luminescence, 48 h; Potency, µM (series often up to 46.1 µM), actives largely listed as cytotoxic; hit rate 2% among 360,000; AID 686971
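Assay cells: HT-1080 with IDH1 knockdown, 750 per well, RPMI/5% FBS. Exposure: 48 h at 37 °C following 2 h pre-incubation. Read: CellTiter-Glo luminescence; fitted concentration-response, curve class assigned.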
HT1080-NT tox: kills 2HG-producing HT-1080-NT fibrosarcoma cells. HT-1080-NT fibrosarcoma viability, CellTiter-Glo ATP luminescence, 48 h. Potency, µM (highest dose often 46.1 µM), usual class: cytotoxic. hit rate 1.6% among 360,000;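 further: NT is the 2HG producing partner of a matched IDH1 knockdown line; nearly all actives have a fitted effect of over 55% in size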
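HT-1080-NT; 750 cells/well; 5% FBS RPMI; 48 h compound, 37 degrees C; CellTiter-Glo luminescence; curve fitting and curve-class assignment.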
TDP1 cell CPT: growth inhibition of DT40 Tdp1-/-;hTDP1 cells with camptothecin (screen for TDP1 inhibitors); chicken DT40 Tdp1-/-;hTDP1 cells + 20 nM CPT, ATP luminescence, 48 h; Potency, µM (series often up to 46.2 µM), actives largely listed as inhibitors; hit rate 12% among 420,000; further: nearly all actives have a fitted effect of over 55% in size
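Chicken DT40 Tdp1-/- cells stably complemented with human TDP1 were seeded at 400 cells/well in medium containing 20 nM camptothecin, exposed to pin-transferred compounds, and grown at 37 °C for at least 48 hr. Viability was read as ATP luminescence.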
ELG1 repair inh: blocks ELG1-dependent DNA repair in HEK293T cells; AID 504467; HEK293T ELG1-luciferase reporter, luminescence, 16 h; DNA damage induced by 5-fluorouridine; Potency, µM (titrated, usually from 46.1 µM), usual class: inhibitors; hit rate 2.3% among 330,000; further: nearly all actives have a fitted effect of over 55% in size
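Luminescence from the luciferase reporter, measured 30 min after ONE-Glo reagent at room temperature, was the read-out. Beforehand, 2,000 cells per well were exposed for 16 hr at 37 °C to 5-fluorouridine together with compound or vehicle.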
A number is an active result; 0 = inactive; ? = inconclusive; - = no result shown; [ ] = dose if it differs, or a comment. Unless noted, the call rests on the fitted dose curve; in most records, active means well fitted curve in the direction sought with a large enough effect; inconclusive means small, poorly fitted or top-dose-only effect, or another doubt; inactive means no such curve, though single readings can be large; an effect the other way counts as inactive or inconclusive.

SMILES	TDP1 cell noCPT	IL-1B inflam inh	HT1080 IDH1KD tx	HT1080-NT tox	TDP1 cell CPT	ELG1 repair inh
CN1CCN(c2ccc(/C=C3\C(=O)NC(=S)N(c4cccc(Br)c4)C3=O)o2)CC1	16µM	0	?	?	16µM	0
Cc1ccccc1-n1c(/C=C/c2c(C)[nH]c3ccccc23)nc2ccccc2c1=O	1.8µM	-	-	-	2.1µM	-
CCN(C(=O)COC(=O)Cc1ccccc1)c1c(N)n(Cc2ccccc2)c(=O)[nH]c1=O	0	0	0	0	0	0
CCOC(=O)[C@]12Cc3cc(Cl)ccc3[C@H]1N(C1CCCCC1)C(=O)c1cc(OC)ccc12	0.517µM	-110.4	1.84µM	2.31µM	0.517µM	-
COCC(=O)N1CCC2(CCCN(Cc3ccncc3)C2)CC1	0	-	-	-	0	-
NNc1n[nH]c(=S)n1N	?	0	0	0	?	?
Cc1ccccc1-n1c(CNc2ccccc2)nc2ccccc2c1=O	?	0	?	0	?	-
O=[N+]([O-])c1cc(I)c(O)c(I)c1	?	-	-	-	0	-
CCS(=O)CCSP(=O)(OC)OC (configuration not stated)	0	-	-	-	0	-
CCCCn1c(=O)c(C(=O)NCc2ccccc2)c(O)c2ccccc21	16.4µM	0	0	0	?	0
COCCOc1ccc(C(F)(F)F)cc1NC(=O)CN1C(=O)NC2(CCCc3ccccc32)C1=O (configuration not stated)	25.9µM	0	0	0	?	0
Cc1ccc(CCNC(=O)c2cc3cc(S(=O)(=O)N4CCCCC4)ccc3n2C)cc1	2.9µM	-	-	-	7.3µM	-
CC(=O)N1CCN(c2ccc(OC[C@@H]3CO[C@@](Cn4ccnc4)(c4ccc(Cl)cc4Cl)O3)cc2)CC1	16µM	-	-	-	16µM	-
C[C@H]1C/C=C/[C@H]2[C@H](O)[C@H](C)[C@@](C)(O)[C@H]3[C@H](Cc4ccccc4)NC(=O)[C@]32[C@H](O)/C=C/[C@](C)(O)C1	8.2µM	0	?	0	3.66µM	-
C=CCC1(C(C)CCC)C(=O)N=C(S)NC1=O (configuration not stated)	0	-	-	-	0	-
O=c1c2ccccc2nc(/C=C/c2ccccc2O)n1-c1ccccc1O	-	-	-	-	-	23µM
O=C(C1CC(c2ccc(F)cc2)=NO1)N1CCC2(CC1)OCCO2 (configuration not stated)	0	0	0	0	0	?
CCCCn1c(=O)c(C(=O)Nc2ccccc2S(N)(=O)=O)c(O)c2ccccc21	?	0	?	?	?	0
COc1ccc(NC(c2ccccc2F)P(=O)(Oc2ccccc2)Oc2ccccc2)cc1 (configuration not stated)	?	0	?	0	?	18µM
O=c1c2cc(Cl)cc(Cl)c2nc(CN2CCOCC2)n1-c1ccccc1F	0	0	0	0	?	-
O=P(Oc1ccccc1)(Oc1ccccc1)N1CCN(c2ccc(F)cc2)CC1	?	0	?	?	?	?
C/C(=N\N=C(N)N)c1ccccc1	18.4µM	-	0	0	?	?
Cn1c(=O)oc2cc(S(=O)(=O)N3CCCC(C(=O)Nc4ccccn4)C3)ccc21 (configuration not stated)	0	0	0	0	?	0
COC(=O)C1=C(c2ccc3ccccc3c2)C[C@@H]2CC[C@H]1N2C(=O)NC1CC1	9.2µM	0	0	0	15µM	0
CCCOc1ccccc1NP(=O)(Oc1ccccc1)Oc1ccccc1	?	0	0	0	?	0
SMILES	TDP1 cell noCPT	IL-1B inflam inh	HT1080 IDH1KD tx	HT1080-NT tox	TDP1 cell CPT	ELG1 repair inh
Clc1ccc(-c2nc3ccc(Cl)cn3c2CN2CCOCC2)cc1	23µM	0	0	0	?	?
COc1ccccc1CC(=O)Nc1ccc2c(c1)OC1(CCCC1)O2	?	-74	0	0	?	?
O=C1NC(=O)N(CCc2ccc(F)cc2)C(=O)/C1=C\C=C\c1ccccc1	3.66µM	0	0	0	2.31µM	?
CCOC(=O)C12C(=O)OCC1C2c1ccccc1 (configuration not stated)	0	0	0	0	0	-
Cc1cc2oc(=O)cc(-c3ccccc3)c2c(C)c1-c1ccc(CO)cc1	18µM	0	0	0	18µM	?
CN1CCC(N(C)c2ccc(C(N)=O)cc2[N+](=O)[O-])CC1	0	0	0	0	0	0
CCCCCn1c(=O)c(C(=O)Nc2cnccn2)c(O)c2ccccc21	2.9µM	0	0	0	4.1µM	?
O=C(N/N=C/c1c(O)n(CCC2=CCCCC2)c(=O)[nH]c1=O)c1ccccc1	21µM	0	?	0	?	?
COc1ccc(C(c2nnnn2C2CCCC2)N2CCC3(CC2)C(=O)NCN3c2ccccc2)cc1 (configuration not stated)	?	0	?	?	?	-
COC(=O)C1=C(c2ccc(C(C)=O)cc2)C[C@@H]2CC[C@H]1N2C(=O)NCC1CC1	0	0	0	0	0	0
COc1ccc(OC)c(N2C(=O)/C(=C/c3ccco3)C(=O)NC2=S)c1	0	0	0	0	0	0
COC(=O)C1=C(c2ccc(OCc3ccccc3)cc2)C[C@@H]2CC[C@H]1N2C(=O)NCc1ccc([N+](=O)[O-])cc1	12µM	?	0	0	21µM	?
CC[N+]12CCC(CC1)C(=C(c1ccccc1)c1ccccc1)C2	16µM	0	0	0	?	0
Cc1c(C(=O)Nc2ccccc2)c2cc(O)ccc2n1Cc1ccccc1	?	0	?	?	?	0
CC(C)(OOC1(c2ccccc2)NC(=O)c2ccccc21)c1ccccc1 (configuration not stated)	18µM	0	0	0	?	-
COc1ccc(N2CCN(C(=O)C3CCCN(S(=O)(=O)c4ccc5c(c4)CCCN5C(C)=O)C3)CC2)cc1 (configuration not stated)	2.3µM	-	-	-	4.1µM	-
COC(=O)C1=C(c2cc3ccccc3o2)C[C@@H]2CC[C@H]1N2C(=O)NC(C)C	16µM	0	0	0	23µM	-
Brc1ccc(Oc2cc(Br)c(Br)cc2Br)c(Br)c1	?	0	0	?	0	0
CCCC/C(=N\O)c1c[nH]c2ccccc12	0	0	0[9.24 µM]	?	0	0
CC1(C)C(C(=O)N2CCN(c3ccc(Cl)cc3)CC2)C1(C)C	18.4µM	0	0	0	?	?
CCOC(=O)c1c(-c2ccc(OC)cc2)oc2ccc(OC(=O)N(C)C)cc12	18µM	0	?	?	?	?

Compound activity as filed in PubChem.
